Source: PubChem
The list is not random: actives were taken first. Their share in the collection is about 12%.
LASV entry inh: Lassa virus entry inhibition. Lassa virus pseudotype entry inhibition, cell reporter. Potency, µM (top dose mostly 37.9 µM), hits mostly inhibitors. 300,000 compounds, 1.2% hits. AID 540256; calls by dose curve; tested in HEK293 cells; further: nearly all actives have a fitted effect of over 50% in size
Shiga toxin inh: Shiga toxin inhibition; inhibition, % at 38.7 µM; 290,000 compounds, 9.2% hits; Vero cells, Shiga toxin protein synthesis inhibition reporter; in the data active means inhibition mostly above about 28%, no sharp cut-off; inactive means mostly below about 43%
MARV entry inh: Marburg virus entry inhibition. Marburg virus pseudotyped entry inhibition, cell reporter. Potency, µM (series often up to 37.8 µM), most hits filed as inhibitors. 300,000 compounds, 1.8% hits. AID 540276; calls by dose curve; tested in HEK293 cells
CHX counter: affects cycloheximide protein synthesis inhibition readout, counter-screen; cell reporter, cycloheximide protein synthesis inhibition counterscreen; max response, %; 300,000 compounds, 12% hits; AID 2314; in the data active means max response mostly above about 13%, no sharp cut-off; inactive means mostly below about 14%; further: read at 38.3 µM for the half of the compounds with a filed dose
Hits are given with their value; n = inactive; u = inconclusive; x = no result shown.

SMILES	LASV entry inh	Shiga toxin inh	MARV entry inh	CHX counter
O=S(=O)(Nc1ccc(S(=O)(=O)N2CCCCCC2)cc1)c1cccs1	n	n	n	n
CC(=O)n1cc([C@@H]2C=C(C(=O)Nc3ccccc3)O[C@H](OCCCCO)C2)c2ccccc21	x	24.3	x	n
O=C(CSc1nnnn1C1CCCCC1)NCCc1ccccc1	n	42	n	62
COc1ccc2c(c1)CCC/C2=N/OC(=O)c1ccccc1OC	x	n	x	28.8
CC(=O)N1CCN(CC(=O)Nc2ccccc2Sc2ccc(Cl)cc2)CC1	5.01µM	n	n	n
CCCCNC(=S)Nc1ccc2nc3n(c(=O)c2c1)CCCCC3	n	n	n	22
CCOC(=O)c1nn(-c2ccccc2)cc1O	x	55	x	23
COc1ccc(C(=O)Nn2c(SCC(=O)c3ccc(Cl)cc3)nc3ccccc3c2=O)cc1	u	n	u	17
C=CCNC(=O)N1CCc2nc(-c3ccccc3)c3c(c2C1)CO[C@@H](C)C3	u	x	n	x
CSc1nc(Sc2ccc(Cl)cc2)c2ccccc2n1	n	n	n	n
COc1ccc(C(=O)Nc2ccc(/C(C)=N/NC(=O)c3ccccc3O)cc2)cc1OC	n	44	13µM	37
c1ccc(CSc2cc3ccccc3[nH]2)cc1	n	x	u	x
CN(C)S(=O)(=O)c1cccc(C(=O)Nc2ccc3c(c2)CCC3)c1	u	106	u	43
Cc1cccc(NC(=S)NCc2cccs2)c1C	n	n	n	22
CCN(CC)c1ccc(C(=O)NN)cc1	n	n	u	n
NNC(=O)c1cccc(O)c1	n	57.8	u	67.0
Cc1ccc(OCC(=O)Nc2ccc(F)cc2)cc1	n	40	n	47
OCCNCCCCOc1ccc(F)cc1	n	n	n	n
Cc1ccc(C(=O)NC(c2ccccc2)C(Cl)Cl)cc1 (configuration not stated)	n	n	u	15
Cc1cc(-c2ccc(C(C)C)c(S(=O)(=O)Nc3ccccn3)c2)on1	x	23.7	x	29.2
Cc1ccc(NC(=O)c2sc3nc[nH]c(=O)c3c2C)c(C)c1	n	n	n	27
Nc1ncnc2occ(-c3ccc(NC(=O)Nc4cc(C(F)(F)F)cc(C(F)(F)F)c4)cc3)c12	19.9µM	x	x	x
CC(C)OC(=O)CC(=O)CSc1nc2c(cc1C#N)CCCC2	n	82	n	37
Cn1c(-c2ccc(Cl)cc2)cnc1N	n	n	n	n
CCn1cc(Cl)c(C(=O)Nc2ccccc2C(N)=O)n1	n	n	u	29
SMILES	LASV entry inh	Shiga toxin inh	MARV entry inh	CHX counter
CC(=O)Cc1nsc(NC(=O)c2cccs2)n1	n	n	n	31
CC(C)NC(=O)c1ccc2c(c1)nnn2C	n	n	n	n
Cc1ccc(-c2nn(-c3ccccc3)cc2NC(=O)CCl)cc1	u	n	u	41
CCCOc1ccc(C(=O)NNC(=S)NC(=O)CC)cc1	15µM	n	u	n
COc1cccc(CNc2nc3c(-c4ccccc4)nnn3c3ccccc23)c1	n	x	u	x
COc1ccc(N2C(=O)c3ccccc3NC2c2ccc(OC)c(Cn3nnc4ccccc43)c2)cc1 (configuration not stated)	n	n	u	21
Cc1cc(C)n(-c2cc(C(C)(C)C)nc3c(-c4ccc(Cl)cc4)cnn23)n1	n	64.1	u	29.1
COc1ccc(OCc2ccc(-c3nc(C#N)c(NCc4ccc(F)cc4)o3)o2)cc1	n	x	n	x
COc1ccc(-c2cc(C(=O)NCCc3ccccc3)no2)cc1OC	n	n	n	n
O=C(Nc1ccc2c(c1)OCO2)N1CCN(S(=O)(=O)c2ccc(Cl)cc2)CC1	u	n	n	n
Cc1ccc(-n2nc(CO)c(C(=O)NCc3cccnc3)n2)cc1	n	x	u	x
C/C(Cc1ccccc1)=N\NC(=O)CNC(=O)c1ccccc1	x	n	x	n
Fc1ccc(-[n+]2nc(Nc3ccccc3)sc2-c2c3ccccc3cc3ccccc23)cc1	x	40.7	x	32.0
O=C1c2ccccc2CCc2ccccc21	n	x	n	x
COc1ccc(N(C(=O)c2snc(C(N)=O)c2N)C(C(=O)NCc2ccc(F)cc2)c2ccc(O)cc2)cc1 (configuration not stated)	2.82µM	n	u	n
COC(=O)c1cc(S(=O)(=O)N2CCCCCC2)cn1C	x	n	x	n
CCOC(=O)c1cc2cc(OC)ccc2[nH]1	u	110.3	n	49.1
COc1ccc2oc(C(=O)N(C)Cc3ccc4c(c3)OCCO4)c(C)c2c1	n	x	n	x
O=C(Nc1ccc(OC(F)F)c(Cl)c1)Nc1ccc2c(c1)OCO2	n	n	n	n
Cc1ccc(-c2nnn(CC(=O)N(CC(=O)NC3CCCCC3)c3ccc(F)c(Cl)c3)n2)o1	13µM	n	u	n
CCN(CC)CCC(C)OC(c1ccccc1)c1ccccc1 (configuration not stated)	x	53.5	x	21.8
COc1ccc(C)cc1NC(=O)C(Sc1nnc(-c2cccs2)o1)c1ccccc1 (configuration not stated)	n	n	n	n
Cc1cc2nn(-c3ccccc3)nc2cc1NC(=O)c1cccc2c(Cl)cccc12	n	x	n	x
Cc1ccc(N(C)/N=C/c2ccc(Cl)cc2Cl)nn1	x	n	x	16.3
CCCN(CCC)[C@H]1CCc2ccc(O)cc2C1	x	x	n	x
SMILES	LASV entry inh	Shiga toxin inh	MARV entry inh	CHX counter
Cc1ccc(CNC(=O)c2ccc(NC(=O)C3=CSCCO3)cc2)cc1	x	28	x	n
CCSc1nnc(-c2ccc(Cl)cc2Cl)o1	u	84.8	n	57.4
O=C(N[C@@H](Cc1ccc(O)cc1)C(=O)O)c1cccnc1	x	n	x	n
CCOC(=O)c1ccc(Oc2c(C)oc3cc(OS(C)(=O)=O)ccc3c2=O)cc1	n	n	u	n
O=C(Nc1nc2ccccc2s1)c1cc2c(s1)-c1ccccc1OC2	x	n	x	n
CCC(=O)Nc1ccc(NC(=O)CSc2nnnn2-c2ccc(OC)cc2)cc1	x	n	x	n
N#CCC(=O)Nc1ccc(C(=O)OCC(=O)c2ccc3c(c2)OCCO3)cc1	n	68	n	48
C=CCN1CC(O)=C(c2nc3ccccc3[nH]2)C1=N	u	128	u	56
CC(=O)Nc1ccc(NC(=O)c2ccc3c(c2)CCN3S(=O)(=O)c2ccc(Cl)cc2)cc1	n	x	u	x
CCCOc1cccc(C2C(C(=O)c3cccs3)=C(O)C(=O)N2Cc2cccnc2)c1 (configuration not stated)	u	n	u	n
COc1ccc(C(=O)/C=C/c2ccc(OC)c(COc3ccccc3F)c2)cc1	n	n	u	n
Cc1ccc(NC(=O)CSc2ncc3c(n2)-c2ccccc2N(Cc2cccc(F)c2)S3(=O)=O)cc1F	n	x	x	x
COCC(=O)Nc1cc(C(=O)Nc2cccc(C)c2C)ccc1Cl	n	n	n	14.3
O=C(NCc1ccccc1)c1csc(-c2cccnc2)n1	u	n	n	n
CCOC(=O)CSC1=C(C#N)[C@H](c2ccc(C)cc2)[C@H](C(=O)OC)C(=O)N1	x	x	n	x
C[C@@H]1CC[C@H]2C(=O)N3[C@@H](CC[C@@H](C)[C@@H]3c3ccc(Br)cc3)C(=O)N2[C@@H]1c1ccc(Br)cc1	x	x	n	x
